Most compounds without a hit are left out; they make up all but 3.9% or so of the library.
HepG2 viability = HepG2 cytotoxicity, counter-screen for TGF-b inhibitors; AID 588856; Potency, µM (titrated, usually from 46.1 µM), for inactives: at the top dose activity change, negative = cytotoxicity, most hits filed as cytotoxic; actives 0.76% (n = 410,000); HepG2 CAGA-GFP viability, ATP luminescence, 18 h
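CellTiter-Glo luminescence gave cytotoxicity after 18 hours at 37 degrees C. The cells were HepG2 CAGA-GFP in 1% FBS DMEM, stimulated with 500 pg/mL TGF-beta after compound addition. %Activity was normalised to no-cell wells (complete cell-killing) and DMSO (no toxicity), and curves were fitted and classified.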
ATXN2 expr inh = inhibitors of ATXN2 expression; HEK-293 ATXN2-luciferase reporter, luminescence, 24 h; Potency, µM (series often up to 57 µM), for the others: top-dose activity change, negative = inhibition, actives largely listed as inhibitors; actives 0.72% (n = 360,000); further: on the % scale 0 is the no-effect control and ±100 the full control effect; nearly all actives have a fitted effect of over 55% in size
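qHTS (up to 57 uM final) was run with 24 h compound exposure of reporter cells at 37 °C. Each well was multiplexed: SteadyGlo luminescence measured ATXN2-luciferase expression after a fluorogenic Gly-Phe-AFC viability readout (25 uM final).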
TGFb SMAD3 inh = inhibitors of TGF-b signaling; Potency, µM (titrated, usually from 46.1 µM), inactives show top-dose activity, negative = inhibition, usual class: inhibitors; HepG2 CAGA-GFP TGF-b/SMAD3 reporter, GFP fluorescence, 18 h; TGF-beta stimulated, 500 pg/mL final; actives 1.2% (n = 410,000); further: on the % scale 0 is the no-effect control and ±100 the full control effect; nearly all actives have a fitted effect of over 65% in size
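TGF-beta reporter screen: HEPG2 CAGA-GFP, 1% FBS, 500 pg/mL TGF-beta final, 18 h; per-cell GFP summed per well; curves fitted and categorized by class.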
HT1080 IDH1KD tx = toxicity to HT-1080 IDH1 knockdown cells (counter line); HT-1080 IDH1 knockdown viability, ATP luminescence, 48 h; Potency, µM (titrated, usually from 46.1 µM), for inactives: top-dose activity, negative = toxicity, most hits filed as cytotoxic; actives 2% (n = 360,000);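 further: 0% = DMSO wells and -100% = cell-free medium wells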
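Viability of IDH1-knockdown HT-1080 fibrosarcoma cells was assessed by CellTiter-Glo after 48 h at 37 °C with titrated compound; concentration-effect curves were classified by fit quality and response size.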
HT1080NT lethal = kills 2HG-producing HT-1080-NT fibrosarcoma cells; HT-1080-NT fibrosarcoma viability, CellTiter-Glo ATP luminescence, 48 h; Potency, µM (doses to about 46.1 µM), inactives show at the top dose activity, negative = less viability, hits mostly cytotoxic; actives 1.6% (n = 360,000); AID 686970;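 further: NT is the 2HG producing partner of a matched IDH1 knockdown line; 0% = DMSO-treated cells and -100% = media-only wells without cells; nearly all actives have a fitted effect of over 55% in size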
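A 48-hour cytotoxicity screen used HT-1080-NT cells plated 2 hours before compound delivery. ATP-based CellTiter-Glo luminescence measured viability, normalized to DMSO and no-cell controls.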
S2 tox = reduces viability in counter-screen for ATXN expression inhibitors. S2 cells (HEK-293 line with an ATXN2-luciferase reporter) viability, CellTiter-Fluor protease fluorescence, 24 h. Potency, µM (titrated, usually from 56.7 µM), usual class: cytotoxic. actives 0.49% (n = 400,000). AID 651635; further: nearly all actives have a fitted effect of over 40% in size
Starred values were filed as active, the others as inactive; i = inactive; ? = inconclusive; . = no result shown. The call rests on the fitted dose curve; in most records, active means well fitted curve in the direction sought with a large enough effect; inconclusive means small, poorly fitted or top-dose-only effect, or another doubt; inactive means no such curve, though single readings can be large; an effect the other way counts as inactive or inconclusive. Potency means the concentration at half of the fitted maximal effect.

SMILES | HepG2 viability | ATXN2 expr inh | TGFb SMAD3 inh | HT1080 IDH1KD tx | HT1080NT lethal | S2 tox
CCOC(=O)/C(=C\c1ccccc1)C(=O)c1cc(C(C)=O)c(Nc2ccccc2)s1 | 3.2µM* | 11µM* | -9% | 6.3µM* | -10% | 20µM*
CCOC(=O)c1ccc(CN(Cc2ccc(C)cc2)S(=O)(=O)c2ccc(F)c(C(=O)Nc3ccc(C)c(F)c3)c2)cc1 | -4% | . | -11% | . | . | .
COc1cc(OC)cc(C(=O)Nc2ccc3nc(N4CCCCC4)cc(C)c3c2)c1 | -16% | ? | -5% | . | . | i
COc1cc(-c2cc(C)c3cccc(OC)c3n2)cc2c1OCCN(C(=O)CC1NC(=O)c3ccccc31)C2 (configuration not stated) | . | . | . | . | . | i
COc1ccc2c(c1)c1c(c(=O)n(-c3ccc(F)c(Cl)c3)c(=O)n1Cc1ccccc1C)n2C | 3% | 16% | 21% | . | . | i
CCOC(=O)c1[nH]c(C)c(C(=O)c2ccc(C)cc2)c1C | 0% | 35% | -24% | 1.3µM* | 1.8µM* | i
Cc1c(CN(C)C)c2c(n1Cc1ccccc1)C(=O)c1ccccc1-2 | -61% | -18% | 19% | 16µM* | 23µM* | ?
COc1ccc(NCc2cc3cc4c(cc3n(CC(=O)Nc3ccc(C)c(C)c3)c2=O)OCO4)cc1 | -4% | -3% | 0% | . | . | i
Cc1cc(Cl)ccc1OCC(=O)N(Cc1ccc(N(C)C)cc1)CC1CCCO1 (configuration not stated) | -30% | . | ? | . | . | .
CCOC(=O)CC(=O)CSc1nc2ccc(C)cc2cc1C#N | -4% | 69% | -1% | 7.1µM* | ? | i
COC(=O)c1c(-c2ccc(Cl)cc2)noc1N1CCN(c2ccccc2OC)CC1 | -12% | 5% | -16% | . | . | i
O=C(Sc1ccc(Cl)cc1)c1ccccn1 | -31% | -7% | -8% | 23µM* | ? | i
Cc1[nH]n(-c2ccccc2)c(=O)c1N=Nc1ccccc1O | -50% | ? | ? | 9.2µM* | 15µM* | i
Cc1cccc(NC(=O)Cn2nc(-c3ccccc3)c3cnc4ccccc4c32)c1 | -48% | 0% | -4% | . | . | i
CCOC(=O)[C@]12CCCC=C1N(Cc1ccc3c(c1)OCO3)C(=O)[C@H](CC(=O)NCCCCc1ccccc1)C2 | . | ? | . | 12µM* | ? | ?
Cc1nn(-c2ccccc2)c(N)c1N=Nc1ccccc1 | -27% | 163% | -25% | ? | ? | ?
Cc1ccc(N2CCN(C(=O)c3cnn(-c4ccc(C)c(C)c4)c3C3CCNCC3)CC2)c(C)c1 | -91% | ? | ? | . | . | i
COc1cccc(NC2=C(NCCO)C(=O)c3ccccc3C2=O)c1 | -7% | -29% | 3% | ? | ? | i
CCN(CC)CC(=O)Nc1ccc2c(c1)Nc1ccccc1CC2 | -50% | -3% | 9% | ? | 11µM* | ?
CC(C)n1cc(NC(=O)c2cc(-c3ccccc3)on2)cn1 | -3% | 30% | ? | 8.2µM* | 16µM* | i
O=C(CN1C(=O)c2ccccc2S1(=O)=O)c1ccccc1F | 5% | 7.9µM* | -13% | 9% | 8% | i
O=C(COCc1cc(-c2ccc3c(c2)OCO3)on1)Nc1cc(Cl)ccc1O | 5% | . | 1% | . | . | .
CC1(C)COC(/C=C/c2ccc([N+](=O)[O-])cc2)=N1 | -39% | -10% | ? | 23µM* | ? | ?
COc1cccc(-c2sc3ccc(OC)cc3c2-c2ccc(C(N)=O)cc2)c1 | -21% | -11% | -2% | -19% | ? | i
Fc1ccc(CCNc2ncnc3nc[nH]c23)cc1 | -20% | . | 33% | . | . | .
Cc1ccc(C2c3[nH]c4ccccc4c3C[C@H]3C(=O)N(c4ccccc4C(=O)NCCCN4CCOCC4)C(=O)N23)cc1 (some centres not stated) | -64% | ? | ? | 29µM* | ? | ?
CCCCCCCNC(=O)C1(CC2CC(c3ccc(Cl)cc3)=NO2)CCNCC1 (configuration not stated) | 18µM* | 28µM* | ? | -24% | -3% | .
O=C1N(Cc2ccccc2Cl)c2ccccc2C1(O)c1c[nH]c2ccccc12 (configuration not stated) | -114% | 0% | ? | . | . | i

Screening results as filed in PubChem BioAssay.
